Compounds with a hit are over-represented: about 1% of the library has one in this group of screens.
Sa RN4220 lethal = kills Staphylococcus aureus RN4220; AID 1259311; inhibition, % (no concentration beside the values); hit rate 0.33% among 330,000; S. aureus RN4220 growth, OD600, 16 h; in the data active = inhibition above about 85%;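 note: plate controls were untreated cells for no effect and reference antibiotic for full effect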
SSB-PriA inh = K. pneumoniae PriA-SSBct interaction inhibition; AlphaScreen SSBct-PriA binding, biotinylated peptide; inhibition, % at 33 µM; hit rate 0.6% among 430,000; AID 1272365; in the data active = inhibition mostly above about 37%, no sharp cut-off; inactive = mostly below about 20%;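 note: plate controls were negative control peptide for no effect and reference peptide for full effect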
ugtP null kill = compounds lethal to S. aureus RN4220 ugtP deletion mutant; OD600 growth, 16 h; growth inhibition, % (test concentration not listed); hit rate 0.54% among 330,000; in the data active = growth inhibition above about 68%;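 note: plate controls were untreated wells for no effect and antibiotic for full effect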
Numbers without * were called inactive; · = not tested or not shown.

SMILES	Sa RN4220 lethal	SSB-PriA inh	ugtP null kill
CNC(=O)c1c(NC(=O)C2CCCCC2)sc2c1CCC2	·	-18	·
O=C(O)CCc1csc(NC(=O)Nc2ccc(Cl)cc2)n1	·	10	·
Cc1ccc(NC(=O)C(=O)NCCC(c2ccccc2)c2ccccc2)cc1Cl	·	-9	·
CC(C)c1nnc(NC(=O)c2c(O)c3cccc4c3n(c2=O)CCC4)s1	46	-16	-5
COc1cccc2c1C(=O)c1c(O)c3c(c(O)c1C2=O)C[C@@](O)(C(C)=O)C[C@@H]3O[C@H]1C[C@H](N)[C@H](O)[C@H](C)O1	·	41	·
O=S(=O)(Cc1ccccc1Cl)NCC1(O)CCCC1	·	-11	·
CSc1cccc(NC(=O)c2cc(OCc3ccccc3)no2)c1	·	-27	·
CC(=O)Nc1nc(CC(=O)Nc2nc(-c3cccnc3)cs2)cs1	·	-6	·
O=[N+]([O-])c1ccc(Cl)cc1Nc1ccccc1	·	56	·
O=C(Nc1ccc(F)cc1)C(=O)Nc1ccc2c(c1)N(S(=O)(=O)c1cccs1)CCC2	·	2	·
CCCCn1c(NS(=O)(=O)c2ccc(Cl)cc2)c(C(=O)OCC)c2nc3ccccc3nc21	·	68*	·
O=C(CSCC(=O)Nc1nc(-c2ccc3c(c2)OCCO3)cs1)Nc1nccs1	·	23	·
COc1ccc(C=NN=C(N)N)cc1	5	-1	3
CN(CC=CC#CC(C)(C)C)Cc1cccc2ccccc12	-6	·	89*
CCCN1CCCc2cc(CCNS(=O)(=O)c3cc(Cl)ccc3OC)ccc21	·	56*	·
COc1ccc(-c2cnc(SCC(=O)Nc3cc(C)on3)n2C)cc1	·	-9	·
O=c1oc2cc(Oc3c([N+](=O)[O-])cc(C(F)(F)F)cc3[N+](=O)[O-])ccc2c2c1CCCC2	44	6	94*
CSc1ccc2c(c1)N(CCC1CCCCN1C)c1ccccc1S2 (stereo not drawn)	·	40*	·
Cc1ccc(N=c2scc(-c3ccc(Cl)cc3)n2CCN2CCOCC2)c(C)c1	·	7	·
Oc1ccc(Cl)c2cccnc12	97*	-4	98*
COc1ccc(C(=O)Nc2nnc(S(=O)(=O)N3CCC(C)CC3)s2)cc1OC	9	-11	7
NC(N)=NN=Cc1ccc(OCc2ccccc2Cl)cc1	100*	19	101*
CC(=O)/C=C/c1ccc(OC(F)F)cc1	·	11	·
Cc1ccc(C)c(C(=O)CSc2cccc3cccnc23)c1	·	108*	·
CCc1ccc(CNC(=O)C2CCC(=O)N2C2CCCCC2)cc1 (stereo not drawn)	4	-16	6
SMILES	Sa RN4220 lethal	SSB-PriA inh	ugtP null kill
O=C(NC(=S)NNC(=O)c1ccccc1O)c1cccnc1	19	62*	2
Cc1cccc(C)c1OCC(=O)Nn1c(COc2ccccc2)nc2ccccc2c1=O	14	-15	-11
CS(=O)(=O)N1N=C(c2ccccc2)CC1c1ccc2nccnc2c1 (stereo not drawn)	1	-7	2
CCOc1cc(C=NO)cc(Br)c1OCC	4	-1	40
CC(=O)N1CCc2ccc(NS(=O)(=O)c3cccs3)cc21	·	2	·
O=C(CC1CSc2nccc(=O)n21)NCc1cc(-c2ccco2)on1 (stereo not drawn)	·	0	·
O=C(CSc1nccn1-c1cccc(C(=O)NCc2ccco2)c1)Nc1ccc(Cl)cc1F	·	37*	·
CCOc1cc(C=NO)cc(Br)c1OCc1ccc(Cl)cc1	-8	-1	91*
Cc1cccc(-c2nc(C#N)c(N3CCCCC3)o2)c1	9	-1	11
O=C1OC(Nc2ncccn2)c2ccccc21 (stereo not drawn)	19	-14	-1
NC1=NCC(CC2CCCCC2)N1CCc1cc(C(F)(F)F)cc(C(F)(F)F)c1 (stereo not drawn)	101*	·	101*
Cc1oc(-c2ccc(Cl)cc2)cc1C(=O)Nc1cccc(F)c1	·	-14	·
O=C(Nc1ccc(Nc2ccc(-n3cccn3)nn2)cc1)c1cc2ccccc2oc1=O	·	56*	·
CCOC(=O)c1c(N)sc(C(O)(C(F)(F)F)C(F)(F)F)c1-c1ccc(Cl)cc1	100*	4	100*
Ic1cccc2cccnc12	·	33	·
O=C(c1ccc2nsnc2c1)N1CCC(CSCc2ccco2)CC1	·	8	·
CCCc1cc(=O)n(CC(=O)NCc2ccccn2)cn1	·	-14	·
Cc1ccc(NC(=O)C(=O)NCC(=O)N2CCOC(c3ccccc3)C2)cc1F (stereo not drawn)	·	-16	·
COC(=O)c1c(NC(=O)CSc2nnc3cc(C)c4ccccc4n23)sc(Br)c1-c1ccccc1	·	-26	·
Oc1ccc(CN2CCN(c3ccccc3)CC2)c2cccnc12	4	9	-8
Cc1nc2ccccc2nc1N1CCCC1	5	-19	5
CCOc1ccc(C(C)(C)C)cc1S(=O)(=O)Nc1ncccc1C	·	1	·
CCN(CC)c1ccc(C(=C2C=CC(=[N+](CC)CC)C=C2)c2ccc(S(=O)(=O)O)cc2S(=O)(=O)[O-])cc1	-29	82*	-24
CCn1c(C)cc(O)c(C(c2cccnc2)c2c(O)cc(C)n(CC)c2=O)c1=O	·	0	·
COc1ccc(C(=O)Oc2cccc3cccnc23)cc1[N+](=O)[O-]	10	0	-1
SMILES	Sa RN4220 lethal	SSB-PriA inh	ugtP null kill
O=S(=O)(c1ccccc1Cl)N1CCC(c2cccs2)CC1	·	-14	·
COc1cc2c(cc1O)CC1c3c(cc(O)c(OC)c3-2)CCN1C (stereo not drawn)	9	33	-5
O=C(Nc1nnc(-c2ccccc2Cl)o1)c1nc2ccccc2s1	99*	-6	100*
COC(=O)NC1CC(=O)N(c2cccc(F)c2)C1 (stereo not drawn)	·	-23	·
O=[N+]([O-])c1c(Nc2cccc(O)c2)cc(Cl)c2nonc12	·	3	·
CCCCCCCCCCCCC(=O)NNC(=O)CC(=O)Nc1ccccc1C(=O)O	·	-6	·
CCOc1ccc(NC(=O)CSc2nnc(C3CC(=O)N(c4ccc(C)cc4)C3)o2)cc1 (stereo not drawn)	·	4	·
Cc1c([N+](=O)[O-])cc(S(=O)(=O)NCCOc2ccc(F)cc2)cc1[N+](=O)[O-]	·	20	·
COC(=O)c1ccc(S(=O)(=O)Nc2ccn3nccc3c2)cc1	·	-3	·
CC(=NN=C(N)SC1CC(=O)N(c2ccc(Cl)c(Cl)c2)C1=O)c1cccs1 (stereo not drawn)	100*	2	99*
CCCC(=O)Nc1nnc(Cc2ccc(C)c(C)c2)o1	·	2	·
O=C(Nc1ccccc1-c1csc(-c2ccccc2F)n1)c1ccsc1	·	-15	·
Oc1ccc(CN2CCC(Cc3ccccc3)CC2)c2cccnc12	68	62*	74
CN(C)CC1COCCN1C(=O)c1cccc(C#N)c1 (stereo not drawn)	·	-12	·
C=CCn1c(SCc2c(C)noc2C)nc2sc3c(c2c1=O)CCCC3	2	-21	73
COc1cc(C(=O)NC(=S)NNC(=O)c2cnccn2)cc(OC)c1OC	20	82*	-1
CN(C(=O)COc1ccc(F)cc1)[C@@]1(C)CCS(=O)(=O)C1	·	-18	·
COc1ccc(N2CCN(C(=O)c3csc(Nc4ccccc4)n3)CC2)cc1	·	38	·
C=CCN1C(=O)C(Cc2ccccc2)S/C1=N/N=C\c1ccccc1 (stereo not drawn)	·	56*	·
COc1ccccc1-c1nnc(NC(=O)C2CCCN2S(=O)(=O)c2cccs2)o1 (stereo not drawn)	·	75*	·
COc1cccc(C(O)=C2C(=O)C(=O)N(CCN(C)C)C2c2ccncc2)c1 (stereo not drawn)	·	-14	·

Screening data (PubChem)
